Test [1] addresses Peroxisome proliferator-activated receptor gamma (Homo sapiens) (UniProt P37231). The test can be described thus: OT_PPARg_PPARgSRC1_1440: Odyssey Thera (OT) 24-hour Protein-Complementation Assay for Peroxisome Proliferator-activated Receptor Gamma/ SRC-1 Co-activator (AID 2283388; active means hit-call score of the fitted dose curve at least 0.9, where 1 is the maximum;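 further: nuclear to cytoplasmic ratio of reconstituted Venus YFP fluorescence in fixed imaged cells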). Summed up:
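Protein-fragment complementation between PPARg and coactivator SRC-1 was measured by fluorescence imaging in transiently transfected HEK293T cells after 24 h treatment. Signal was quantified as N/C ratio in the 488 nm channel, with DMSO as negative control.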

Test [2] in a line: CEETOX_H295R_11DCORT: CeeTox H295R High-throughput Steroidogenesis Assay for 11-Deoxycortisol (11DCORT) (AID 2283432).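 On AC50: 11-deoxycortisol secreted into the medium measured by LC-MS/MS.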 The following applies: actives raise or lower the signal. Summed up:
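Steroidogenesis in human H295R cells: 48 h chemical exposure after forskolin priming, 11-deoxycortisol measured by LC-MS/MS.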

Test [3] in a line: CEETOX_H295R_OHPREG: CeeTox H295R High-throughput Steroidogenesis Assay for OH-Pregnenolone (OHPREG) (AID 2283434). The following applies: actives raise or lower the signal. Summed up: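 Secreted 17alpha-hydroxypregnenolone measured by HPLC-MS/MS after liquid-liquid extraction. Human adrenal H295R cells received 48 h forskolin (10 uM) stimulation before 48 h chemical exposure at 0.1% final DMSO; MTT viability in same wells; bidirectional fit against DMSO.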

The nature of test [4]: CEETOX_H295R_ANDR: CeeTox H295R High-throughput Steroidogenesis Assay for Androstenedione (ANDR) (AID 2283436). Particulars: actives raise or lower the signal. Put shortly:
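Medium from 48 h chemical-treated H295R adrenal cells was extracted with MTBE and androstenedione measured by LC-MS/MS. Activity was fit in both directions relative to DMSO. Cytotoxic concentrations were re-tested after dilution until MTT viability reached ≥70%.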

Test [5] in a line: CEETOX_H295R_CORTIC: CeeTox H295R High-throughput Steroidogenesis Assay for Corticosterone (CORTIC) (AID 2283437). The following applies: actives raise or lower the signal. Summed up: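 Medium corticosterone was quantified by tandem mass spectrometry following 48 hours of chemical exposure (0.1% DMSO) in human H295R cells previously stimulated 48 hours with 10 uM forskolin. Viability checked by MTT; chemicals diluted and retested when viability fell below 70%.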

The nature of test [6]: CEETOX_H295R_CORTISOL: CeeTox H295R High-throughput Steroidogenesis Assay for Cortisol (AID 2283438).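 Further: cortisol secreted into medium quantified by LC-MS/MS.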 Particulars: actives raise or lower the signal. Summed up:
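Read-out: cortisol in culture medium by reverse-phase C18 HPLC with ESI-positive tandem MS, after MTBE liquid-liquid extraction. Cells: human adrenal H295R, forskolin-primed (10 uM, 48 h) before 48 h chemical exposure in 0.1% DMSO.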

Test [7] can be described thus: CEETOX_H295R_DOC: CeeTox H295R High-throughput Steroidogenesis Assay for DOC (AID 2283439). Particulars: actives raise or lower the signal. Put shortly:
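Human adrenocortical H295R cells, passages up to 10, received 10 uM forskolin for 48 h before chemical addition. After another 48 h exposure in 0.1% DMSO, secreted DOC was measured by LC-MS/MS, with gain or loss fitted against DMSO controls.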

Test [8] can be described thus: CEETOX_H295R_ESTRADIOL: CeeTox H295R High-throughput Steroidogenesis Assay for Estradiol (AID 2283440).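 Further: estradiol secreted into medium quantified by LC-MS/MS after dansyl derivatisation.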 Particulars: actives raise or lower the signal. Put shortly: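 Estradiol secreted into the medium was measured by tandem mass spectrometry after liquid-liquid extraction and dansylation. Human H295R cells had been forskolin-primed (10 uM, 48 h) before a 48 h chemical exposure with 0.1% DMSO.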

Test [9] in a line: CEETOX_H295R_ESTRONE: CeeTox H295R High-throughput Steroidogenesis Assay for Estrone (AID 2283441).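 Further: estrone secreted into medium measured by LC-MS/MS after dansyl derivatization.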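 On AC50: human adrenal H295R cells prestimulated with forskolin for two days.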 The following applies: actives raise or lower the signal. Summed up: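 Forskolin-stimulated H295R cells are treated 48 h with chemical, and estrone in the medium is measured by LC-MS/MS. Activity is fitted in both directions relative to DMSO controls, with chemicals diluted until MTT viability reaches at least 70%.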

Test [10] is described as follows: CEETOX_H295R_PROG: CeeTox H295R High-throughput Steroidogenesis Assay for Progesterone (PROG) (AID 2283442). Particulars: actives raise or lower the signal. Summed up:
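Steps: seed H295R cells and let them adhere overnight; prime 48 h with 10 uM forskolin; dose with compound in DMSO at 0.1% final for 48 h; extract medium steroids with MTBE; measure progesterone by LC-MS/MS. MTT viability was run in the same wells.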

Some structures have more than one record in an assay (separate samples or runs), and their calls can disagree. Calls of active or inactive are those of the source. How the source made its calls, unless noted: active means hit-call score of the fitted dose curve at least 0.9, where 1 is the maximum; inactive means score below 0.9.

Sequence of Peroxisome proliferator-activated receptor gamma (Homo sapiens) (P37231 whole entry, looked up, the tested form may be a part): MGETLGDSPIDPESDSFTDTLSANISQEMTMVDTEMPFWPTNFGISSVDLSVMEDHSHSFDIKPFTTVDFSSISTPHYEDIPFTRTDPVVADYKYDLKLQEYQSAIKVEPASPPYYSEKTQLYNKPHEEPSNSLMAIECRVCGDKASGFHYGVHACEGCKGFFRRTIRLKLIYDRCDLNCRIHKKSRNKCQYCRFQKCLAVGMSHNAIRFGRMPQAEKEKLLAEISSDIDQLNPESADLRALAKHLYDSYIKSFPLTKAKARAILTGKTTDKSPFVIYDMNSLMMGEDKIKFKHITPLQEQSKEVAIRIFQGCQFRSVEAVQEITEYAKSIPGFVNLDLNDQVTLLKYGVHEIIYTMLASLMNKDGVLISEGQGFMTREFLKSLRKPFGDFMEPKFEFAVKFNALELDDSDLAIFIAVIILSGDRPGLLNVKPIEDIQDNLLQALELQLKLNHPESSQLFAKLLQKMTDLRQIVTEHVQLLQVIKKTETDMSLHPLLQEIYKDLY

Regarding `CCOP(=S)(OCC)Oc1nc(Cl)c(Cl)cc1Cl`, the result in [1], in [5], in test [7], in [8] and in [9] was inactive. The AC50 in test [2] is 94.9 µM (active); in test [3] it was 80.5 µM (active); in test [4] it was 60.7 µM (active); in [6], 81.6 µM (active); in test [10], 39.3 µM (active).

Turning to `CC(C)OC(=O)Nc1ccccc1`, the compound was called inactive in test [1], in test [3] and in [10].

On to `Fc1ccc(C2(Cn3cncn3)OC2c2ccccc2Cl)cc1` (stereo unspecified), for which the compound was classed as inactive in test [1], in test [5] and in test [10]. Further, the AC50 in test [2] is 7.55 µM (active); in [3], 0.645 µM (active); in test [6] it was 3.04 µM (active); in [7], 2.08 µM (active); in [8] it was 1.5 µM (active); in [9], 2.03 µM (active).

Consider `CN(CCCC(=O)c1cccnc1)N=O`, for which the compound was called inactive in test [2], in test [3], in test [4], in test [5], in test [6] and in test [7]. Further, in test [10], the compound was classed as inactive.

For the compound `C[C@@H]1C[C@@H]([C@H](O)CC2CC(=O)NC(=O)C2)C(=O)[C@@H](C)C1`, the outcome in test [1], in [3] and in [10] was inactive.

In the case of `C[C@]12CCC(=O)C[C@@H]1CC[C@@H]1[C@@H]2CC[C@]2(C)[C@@H](O)CC[C@@H]12`, the result in test [1] was inactive. For the same compound, the values for the AC50 in [3] and in test [10] were 0.0791 µM (active) and 1.08 µM (active), respectively.

In the case of `O=C(Cc1ccccc1)c1ccccc1`, the result in test [2], in [3], in test [5], in [6] and in test [7] was inactive. Further, in test [10], the AC50 was 45.9 µM (active).

In the case of `Nc1ccc(-c2ccc(N)c(Cl)c2)cc1Cl`, the call in [2], in test [3], in test [5], in test [6], in test [7] and in test [8] was inactive. Also, the compound was called inactive in test [9] and in [10].

Regarding `C1CCC(NC2CCCCC2)CC1`, the compound was called inactive in [1], in test [2], in test [3], in [5], in test [6] and in test [7]. Also, the AC50 in [10] was 12.7 µM (active).

Turning to `COP(=O)(OC)O/C(=C\Cl)c1cc(Cl)c(Cl)cc1Cl`, the compound was classed as inactive in test [1], in test [3], in [4] and in test [10].

As for `C=C(C)C(=O)[O][Sn]([CH2]CCC)([CH2]CCC)[CH2]CCC`, in test [1], the half-maximal activity concentration (AC50) is 0.0287 µM (active) and the call was inactive.

Consider `CCOP(=S)(OCC)SCSP(=S)(OCC)OCC`, for which the call in test [1], in [5], in [6], in [8] and in test [9] was inactive. The AC50 in [2] was 18.6 µM (active); in test [3], 14.9 µM (active); in test [7], 1.37 µM (active); in [10], 4.53 µM (active).

With `CCOP(=S)(OCC)SCCS(=O)(=O)CC`, the outcome in test [2], in [3], in test [5], in test [6], in test [7] and in test [8] was inactive. Also, the compound was called inactive in test [9]. In test [10], the half-maximal activity concentration (AC50) is 19.2 µM (active).

In the case of `O=C(Nc1ccc2[nH]ccc2c1)c1cc2cc(F)ccc2n1Cc1cccc(F)c1`, the compound was classed as inactive in test [1], in test [5], in test [8] and in test [9]. In addition, the AC50 in test [2] was 3.48 µM (active); in test [3], 1.11 µM (active); in test [6] it was 4.26 µM (active); in [7], 0.522 µM (active); in test [10], 4.84 µM (active).

With `CC1(C)CCC(Cc2ccc(Cl)cc2)C1(O)Cn1cncn1` (stereo unspecified), the result in test [1] was inactive. Besides, the AC50 was 0.143 µM (active) in test [3] and 0.0359 µM (active) in [10].

As to `CC(C)C1CCC(Cc2ccc(Cl)cc2)C1(O)Cn1cncn1` (stereo unspecified), in test [1], the outcome was inactive.

As to `CC12CC1(C)C(=O)N(c1cc(Cl)cc(Cl)c1)C2=O` (stereo unspecified), the call in [1], in [2], in test [3], in [6], in [7] and in [10] was inactive. Further, the values for the AC50 in test [4] and in test [5] were 30.9 µM (active) and 14.1 µM (active), respectively.

`COP(=O)(OC)OC`: in test [1], the call was inactive.

Regarding `COc1cc(-c2ccc(N)c(OC)c2)ccc1N`, the call in [1], in test [3] and in test [10] was inactive. In addition, the half-maximal activity concentration (AC50) is 82.6 µM (active) in test [3] and 35.4 µM (active) in test [10].

Turning to `ClC(Cl)=C(Cl)C(Cl)=C(Cl)Cl`, the outcome in [1] was inactive.

In the case of `NNC(=S)NN`, the outcome in test [1], in test [8] and in test [9] was inactive. The AC50 in test [3] and in test [10] was 50 µM (active) each time.

On to `Oc1ccc(-c2ccccc2)cc1`, for which the result in test [1], in test [6], in [7] and in test [9] was inactive. Moreover, the AC50 was 87.6 µM (active) in [2], 74.2 µM (active) in [3] and 14 µM (active) in test [5].

On to `O=C/C=C/c1ccccc1`, for which the outcome in [1] was inactive.

On to `C(=NC1CCCCC1)=NC1CCCCC1`, for which the outcome in test [3], in [8], in test [9] and in [10] was inactive.

With `C=CC#N`, the result in test [1] was inactive.

For `CCCCCCCCC(=O)NCc1ccc(O)c(OC)c1`, the compound was called inactive in test [2], in test [3], in test [5], in test [6], in test [7] and in test [8]. Moreover, the compound was called inactive in [9] and in test [10].

Consider `C=CC(=O)N(C)C`, for which the call in test [2], in [3], in [5], in [6], in [7] and in [8] was inactive. The compound was called inactive in [9] and in test [10].

In the case of `C[C@]12CC[C@H](O)CC1=CC[C@@H]1[C@@H]2CC[C@]2(C)C(=O)CC[C@@H]12`, the compound was called inactive in [1], in [5], in test [7], in [8], in [9] and in test [10]. Moreover, the concentration at half-maximal activity (AC50) in [2] is 41.1 µM (active); in [3] it was 14.1 µM (active); in test [6], 7.72 µM (active).

As to `CCC[CH2][Sn]([CH2]CCC)([CH2]CCC)[O]C(=O)c1ccccc1`, in test [1], the AC50 is 0.0331 µM (active).

For the origin of these results see PubChem BioAssay (EPA / NIEHS).
